# In the supplement of paper PMC7724964:
# T1: BTN1A1 285-479 SPRY (domain begin residue: 285, domain end residue: 479), Q13410
# T1 chain: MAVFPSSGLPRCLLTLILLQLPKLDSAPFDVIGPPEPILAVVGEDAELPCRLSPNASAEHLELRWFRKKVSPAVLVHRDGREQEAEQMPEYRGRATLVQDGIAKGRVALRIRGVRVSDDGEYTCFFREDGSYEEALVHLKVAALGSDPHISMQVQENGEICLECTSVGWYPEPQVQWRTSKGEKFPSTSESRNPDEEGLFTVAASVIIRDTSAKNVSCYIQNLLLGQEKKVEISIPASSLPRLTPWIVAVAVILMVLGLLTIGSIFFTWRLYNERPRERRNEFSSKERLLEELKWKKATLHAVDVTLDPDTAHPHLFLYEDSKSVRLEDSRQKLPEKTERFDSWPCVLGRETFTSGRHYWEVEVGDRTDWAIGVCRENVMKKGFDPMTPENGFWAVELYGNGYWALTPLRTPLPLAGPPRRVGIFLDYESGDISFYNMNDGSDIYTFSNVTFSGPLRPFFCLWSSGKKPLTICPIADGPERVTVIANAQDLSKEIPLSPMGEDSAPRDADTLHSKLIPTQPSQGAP
# T2: CAPN2 513-700 EF-hand_8 (domain begin residue: 513, domain end residue: 700), P17655
# T2 chain: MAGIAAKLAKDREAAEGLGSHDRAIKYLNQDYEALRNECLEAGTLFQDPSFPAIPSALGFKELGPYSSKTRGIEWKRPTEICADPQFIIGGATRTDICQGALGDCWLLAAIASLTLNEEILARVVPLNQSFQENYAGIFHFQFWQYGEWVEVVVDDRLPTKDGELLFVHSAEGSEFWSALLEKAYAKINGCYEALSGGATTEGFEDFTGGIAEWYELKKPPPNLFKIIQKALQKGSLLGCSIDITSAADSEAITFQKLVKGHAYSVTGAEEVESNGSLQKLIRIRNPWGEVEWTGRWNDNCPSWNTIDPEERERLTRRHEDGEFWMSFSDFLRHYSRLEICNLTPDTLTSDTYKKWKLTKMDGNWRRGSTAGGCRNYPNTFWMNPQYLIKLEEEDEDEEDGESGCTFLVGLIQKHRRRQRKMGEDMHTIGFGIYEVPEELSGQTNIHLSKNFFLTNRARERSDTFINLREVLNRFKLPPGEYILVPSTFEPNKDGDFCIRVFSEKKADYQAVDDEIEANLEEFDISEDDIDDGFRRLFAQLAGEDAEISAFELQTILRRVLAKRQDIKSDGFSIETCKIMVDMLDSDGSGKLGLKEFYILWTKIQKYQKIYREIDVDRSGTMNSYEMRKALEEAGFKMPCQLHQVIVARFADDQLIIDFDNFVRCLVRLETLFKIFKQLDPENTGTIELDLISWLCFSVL
# T3: CAPNS1 1-268 EF-hand_8+EF-hand_5 (domain begin residue: 1, domain end residue: 268), P04632
# T3 chain: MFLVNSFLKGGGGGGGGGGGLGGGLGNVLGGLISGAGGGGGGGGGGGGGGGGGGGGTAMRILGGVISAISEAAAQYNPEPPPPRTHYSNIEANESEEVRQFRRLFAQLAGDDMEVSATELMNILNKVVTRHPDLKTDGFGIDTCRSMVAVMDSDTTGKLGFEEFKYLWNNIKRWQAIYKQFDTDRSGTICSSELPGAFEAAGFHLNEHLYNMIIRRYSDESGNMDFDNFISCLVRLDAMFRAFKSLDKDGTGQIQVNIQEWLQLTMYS
# Molecular target: T1, BTN1A1 285-479 SPRY (domain begin …
# Experiment: phage ELISA signal ratio (GST-PRM binding over GST background); higher = stronger binding of peptide-phage to the PRM
# Experimental: (§1)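 Phage-displayed random hexadecapeptides (Cys-free, flanked by invariant Gly linkers, fused to the M13 P8 major coat protein) were selected over 5 rounds against GST-fused human PRM domains. Individual clones from rounds 4-5 were tested by phage ELISA, and positive clones binding the target but not GST were sequenced. Values are the ELISA signal ratio of target over background (GST); the background signal is given separately.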
row,Binder,phage ELISA signal ratio
1,VDGWWIARSEHLMQMA,11.9
2,DVTWWSERAQATLVMM,12.4
3,FEQHWMQKQMAVRQIV,13.6
4,QTWQERQAMMMHMMQW,15.7
5,GGIDWQGVYMKHFEMT,20.6
6,DWQYTYMPDMIPDWVM,20.7
7,LSSLETYKNHGLMFMF,22.5

# Molecular target: T2, CAPN2 513-700 EF-hand_8 (domain begin …
# Experiment: as above
# Experimental: as §1
row,Binder,phage ELISA signal ratio
1,VTVPPWLMEMIMELMQ,5.99
2,GDWEWVERWLEMHLLE,12.6
3,ISESQIAQFVMAWMQQ,22.5
4,WDAFVNDFMHEWSTFK,26.5

# Molecular target: T3, CAPNS1 1-268 EF-hand_8+EF-hand_5 …
# Experiment: as above
# Experimental: as §1
row,Binder,phage ELISA signal ratio
1,LHSNLEEWLLEDLMMW,18.9
2,YQQDLVDFLWNDLYAF,22.7
3,VNAHDMLEHWLYQDMI,28.3

# Molecular target: CBX3 109-173 Chromo_shadow (domain begin residue: 109, domain end residue: 173), Q13185
# Experiment: as above
# Experimental: as §1
# CBX3 109-173 Chromo_shadow (domain begin residue: 109, domain end residue: 173), Q13185, sequence (Q13185 whole entry): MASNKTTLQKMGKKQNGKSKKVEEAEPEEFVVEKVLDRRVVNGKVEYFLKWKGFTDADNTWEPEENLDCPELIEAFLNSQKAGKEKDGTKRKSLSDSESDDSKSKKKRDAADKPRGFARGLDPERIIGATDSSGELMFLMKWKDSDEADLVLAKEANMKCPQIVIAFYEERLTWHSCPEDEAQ
row,Binder,phage ELISA signal ratio
1,NWLFLDPDYYNVHWPS,3.29
2,WIENWSVSPWDLTNPF,4.99
